# Test results published in PubChem BioAssay AID1209 (Sanford-Burnham Center for Chemical Genomics, 2008).
# Screen size: about 190,000 compounds; about 810 (0.43%) were called active. This excerpt belongs to a sample that is enriched for actives. A number with no mark means an inactive call. No stated cut-off is given here; in the data, active means inhibition above about 50%; inactive means the rest.
# Biological target: Mannose-6-phosphate isomerase (Homo sapiens) (UniProt P34949)
# Test: inhibitors of human PMI, primary screen, biochemical, fluorescence intensity, coupled assay (AID 1209);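 further: plate controls were DMSO vehicle for no effect and wells lacking substrate for full effect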
# Conditions: purified PMI enzyme, at 20 µM, stronger effect = higher value
# Mannose-6-phosphate isomerase (Homo sapiens), sequence (P34949 whole entry, looked up): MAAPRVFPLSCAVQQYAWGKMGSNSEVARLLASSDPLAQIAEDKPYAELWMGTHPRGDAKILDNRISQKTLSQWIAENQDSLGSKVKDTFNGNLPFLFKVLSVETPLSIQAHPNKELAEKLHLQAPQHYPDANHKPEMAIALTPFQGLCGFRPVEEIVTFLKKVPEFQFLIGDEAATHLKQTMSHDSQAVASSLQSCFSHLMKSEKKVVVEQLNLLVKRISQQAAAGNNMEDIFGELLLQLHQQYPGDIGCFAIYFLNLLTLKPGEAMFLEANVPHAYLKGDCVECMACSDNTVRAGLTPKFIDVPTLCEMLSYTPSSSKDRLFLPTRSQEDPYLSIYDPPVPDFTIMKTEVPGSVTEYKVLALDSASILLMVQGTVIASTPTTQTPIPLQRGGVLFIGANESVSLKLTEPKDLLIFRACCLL
row,Compound,inhibition
1,O=C(C1CCCN(S(=O)(=O)c2cnc[nH]2)C1)N(CCc1ccccc1)Cc1ccccc1 (stereo not drawn),9.1%
2,Cc1nc([N+](=O)[O-])nn1C12CC3CC(CC(Br)(C3)C1)C2,75% (active)
3,COc1ccc2c(c1)-c1nc(NC(=O)c3cccs3)sc1CC2,26.3%
4,Cn1cccc1C(=O)NC(=O)COC(=O)c1ccccc1O,9.4%
5,Oc1ccc2ccccc2c1C=Nc1ccc(N2CCOCC2)cc1,35.2%
6,O=C(Cc1c[nH]c2ccccc12)N1CCN(c2ccccc2)CC1,-10.2%
7,O=C(NCc1cccs1)c1cccc(Nc2nc3ccc(Br)cc3[nH]2)c1,15.4%
8,CCOC(=O)c1cccc(NC(=O)CSc2nnnn2C)c1,-7.4%
9,CCC(=O)Nc1cc2nn(-c3ccc(C)cc3)nc2cc1C,-2.8%
10,Cc1sc(NC(=S)NC(=O)c2ccco2)c(C(N)=O)c1C,50.4% (active)
11,CCOC(=O)c1cc(-c2ccccc2)sc1NC(=O)c1ccc(OC)c(OC)c1,42.1%
12,CCCC(c1c(C)n(C)n(-c2ccccc2)c1=O)c1c(C)n(C)n(-c2ccccc2)c1=O,3.4%
13,Cc1cc(C)n2nc(CCc3nc4nc(C)cc(C)n4n3)nc2n1,-4.4%
14,Cc1cc([N+](=O)[O-])nn1CC(=O)Nc1sc2c(c1C(N)=O)CCCC2,10.8%
15,O=C1NC(=O)/C(=C/c2ccc(O)cc2)S1,-8.7%
16,Oc1c(CN2CCCCC2)cc(Br)c2cccnc12,51.6% (active)
17,O=C(/C=C/c1ccccc1)Nc1cccc(S(=O)(=O)Nc2ccccc2F)c1,66.1% (active)
18,Cc1cc2oc(=O)cc(CN3CCCc4ccccc43)c2cc1C,-11.2%
19,O=C(CCc1nnc(COc2ccccc2)o1)NCc1ccc(Cl)s1,5.4%
20,O=C(c1ccc(C(=O)N2CCCc3ccccc32)s1)N1CCCc2ccccc21,-2.1%
21,CCCNc1nc2c(c(=O)n(C)c(=O)n2C)n1Cc1ccc(F)cc1,15.7%
22,CCN=c1scc(C)n1/N=C/c1ccsc1,-6.7%
23,COc1ccc2c(c1)CC/C(=C\Nc1ccc3c(c1)OCO3)C2=O,89.9% (active)
24,Cc1ccc(-n2nnc3c(=O)n(Cc4ccccn4)cnc32)cc1C,-5.8%
25,CN(C)C(=O)N1CCC(C(=O)NCc2ccccc2Cl)CC1,3.2%

row,Compound,inhibition
1,O=C(CSc1n[nH]c(-c2ccncc2)n1)NC1CCS(=O)(=O)C1 (stereo not drawn),77.1% (active)
2,CC(C(=O)Nc1ncccn1)(c1ccccc1)c1ccccc1,0.1%
3,CCCCc1nc(Cl)c(C#N)c2c1CSC(C)(C)C2,13.1%
4,CNC[C@H](O)c1ccc(O)c(O)c1,63.2% (active)
5,CCCCNC(c1ccccc1)c1ccncc1 (stereo not drawn),6.1%
6,CCN=c1scc(-c2ccco2)n1/N=C/c1ccc(O)cc1,-4.3%
7,Cc1cccc(NC(=S)NNC(=O)c2csc(C)c2)c1,-3.7%
8,CCOc1ccccc1N1CSC2=C(C#N)C(c3c(OC)ccc4ccccc34)CC(=O)N2C1 (stereo not drawn),64.9% (active)
9,CCn1c(SCC(=O)N/N=C/c2cc(OC)c(O)c(OC)c2)nc2ccccc21,-0.1%
10,O=C1c2ccccc2C(=O)N1c1ccc(-c2nc3ccccc3o2)cc1,-2.8%
11,O=C(NCc1ccco1)c1cnn2c1NC(c1ccccc1)CC2C(F)(F)F (stereo not drawn),-6.3%
12,Cc1ccc(NC2=CC(=O)CC(c3ccccc3)C2)cc1 (stereo not drawn),7.6%
13,CCNc1ccc(C(=O)OCC(=O)NCCN2C(=O)CSC2=O)cc1[N+](=O)[O-],-6.6%
14,Cc1nc2c(C(=O)NCc3ccccc3)c[nH]n2c(=O)c1Cl,12.3%
15,O=S(=O)(O/N=C1\CCCc2ccccc21)c1ccccc1,-1.2%
16,CCOC(=O)CC(NC(=O)Cc1ccccc1)c1ccccc1Cl (stereo not drawn),13.1%
17,Cc1ccccc1C(=O)NCCc1nnc(SCC(=O)Nc2nc(-c3ccccc3)cs2)n1C,-0.8%
18,Cc1c([N+](=O)[O-])ccc(S(=O)(=O)N2CCC(C(N)=O)CC2)c1C,10.6%
19,O=C(NCCN1CCOCC1)c1cc2cc([N+](=O)[O-])ccc2s1,5.6%
20,Nc1nnc(SCc2ccccc2F)n1-c1ccccc1,3.6%
21,CS(=O)(=O)N1N=C(c2ccc(Br)cc2)CC1c1cccs1 (stereo not drawn),12.1%
22,Cc1sc(NC(=O)c2ccccc2)c(C(=O)c2ccccc2)c1C,57.2% (active)
23,Cc1ccc(N=C2NC(=O)c3cc([N+](=O)[O-])ccc32)cc1,14.1%
24,Cc1ccc(-n2nnnc2SCC(=O)N2CCc3ccccc3C2)cc1,-23.5%
25,O=C(CSCc1ccc(Cl)cc1)Nc1ccc(S(=O)(=O)N2CCOCC2)cc1,11.5%

row,Compound,inhibition
1,Clc1ccccc1-c1nn2c(COc3ccccc3)nnc2s1,9.4%
2,O=C(Nc1ccccc1NC(=O)NC1CCCCC1)NC1CCCCC1,6%
3,CC(/C=C/c1ccccc1)NC(N)=O (stereo not drawn),-3.3%
4,O=C(N/N=C\c1ccc(-c2ccccc2[N+](=O)[O-])o1)C1COc2cc3ccccc3cc2O1 (stereo not drawn),70.2% (active)
5,Cc1ccc(-c2nc3ccccc3c(=O)n2NC(=S)N(C)C)cc1,16.6%
6,Oc1ccc(-c2cn3c(n2)SCC3)cc1O,59.5% (active)
7,CCOC(=O)c1sc(NC(=O)CSc2n[nH]c(-c3ccncc3)n2)c(C#N)c1C,-4.9%
8,O=C1OC(Nc2ncccn2)c2ccccc21 (stereo not drawn),4.9%
9,COc1ccc2ccccc2c1C1CC(=O)N2CN(C)CSC2=C1C#N (stereo not drawn),54.3% (active)
10,Cc1cc(C)nc(N2CCCC(C(=O)Nc3nnc(C)s3)C2)n1 (stereo not drawn),-13.6%
11,COc1ccc(NC(=O)C2(c3ccccc3)CCCC2)cc1,18.9%
12,Cc1ccc2c(c1)C(=O)CCN2,-1.2%
13,CCOC(=O)c1sc(NC(=O)/C=C/c2ccccc2)nc1C,-6.9%
14,O=[N+]([O-])c1ccc(Sc2n[nH]c(-c3ccco3)n2)nc1,8.5%
15,COc1ccc(Cl)cc1Nc1ncnc2sc(C)c(S(=O)(=O)N3CCC(C)CC3)c12,5.4%
16,CC1CCc2c(sc(NC(=O)COC(=O)c3ccc(O)cc3)c2C#N)C1 (stereo not drawn),2.3%
17,CC(C)n1nc(C(=O)Nc2nnc(SCc3c(Cl)cccc3Cl)s2)c2ccccc2c1=O,7.2%
18,c1ccc2c3c([nH]c2c1)-c1[nH]ncc1CC3,49%
19,OCCN(CCO)c1ccc(C(c2ccccc2Cl)c2ccc(N(CCO)CCO)cc2Cl)c(Cl)c1,22.1%
20,O=C(O)/C=C/C(=O)c1ccc2c(c1)NC(=O)CO2,64.4% (active)
21,CC(=O)Nc1ccc(/C=N/Nc2nc3ccccc3[nH]2)cc1,20.8%
22,COc1ccccc1C(=O)Nc1ccc(N2CCCCC2)cc1,-4.3%
23,CN(C)CCN(Cc1cc2cc3c(cc2[nH]c1=O)OCO3)C(=S)NCc1ccco1,9.6%
24,COc1ccc(/C=C(\CC(=O)O)c2nc3ccccc3o2)cc1,-27.3%
25,C[n+]1ccccc1C1CCCC/C1=N\NC(N)=S (stereo not drawn),64.5% (active)

row,Compound,inhibition
1,CCC(C)(C)NC(=O)C(c1cccn1C)N(C(=O)Cn1nnc2ccccc21)c1ccccc1OC (stereo not drawn),-6.8%
2,CCN1CCN(C(c2cccc(OC)c2)c2sc3nc(C)nn3c2O)CC1 (stereo not drawn),2.4%
3,O=[N+]([O-])c1cccnc1NCc1cccs1,-2.4%
4,Cc1cc(C)c2sc(N(CCCN(C)C)C(=O)COc3ccc(Cl)cc3)nc2c1,50.2% (active)
5,Cc1cccc(NC(=O)N(C)Cc2cccs2)c1,0.5%
6,Cc1cc(=O)c2cc(Br)ccc2[nH]1,0.3%
7,Cc1ccccc1NS(=O)(=O)c1ccc(C(=O)OCC(=O)NCC(C)C)cc1,-11.1%
8,Cc1cccc(/C(N)=N/OC(=O)c2ccc(Br)o2)c1,12.6%
9,CC(=O)c1cnn(-c2cc(Oc3cccc(C)c3)ncn2)c1C,16.6%
10,O=[N+]([O-])c1ccc(Cl)c(/C=N/NC(=S)Nc2ccccc2)c1,66.2% (active)
11,Cc1cc(C(=O)c2cnc(/N=C/N(C)C)s2)c(F)cc1Cl,93.5% (active)
12,CCCC(=O)Nc1ccc(C(=O)Nc2ccc([N+](=O)[O-])cc2OC)cc1,-20.7%
13,c1ccc(-c2ccc(C3=Nn4c(Cn5nnc6ccccc65)nnc4SC3)cc2)cc1,50.3% (active)
14,COc1ccc(N/C=C2/CCCCC2=O)cc1,18.1%
15,O=C1CCCN1c1nccs1,-4.2%
16,O=C(NC1CC1)c1sc2cc([N+](=O)[O-])ccc2c1Cl,1.4%
17,C=CCN1C(=O)C(C)(C)Nc2ccccc21,6.9%
18,CCn1nnnc1SCC(=O)Nc1cc(OC)cc(OC)c1,2.1%
19,S=c1sc2c(Cl)ncnc2n1-c1ccccc1,-30.4%
20,COc1ccc2c(c1)-c1nc(/N=C/c3c(O)ccc4ccccc34)sc1CC2,77.9% (active)
21,Cc1ccc(S(=O)(=O)CCNC(=O)Cc2ccc(Cl)cc2)cc1,3.4%
22,CCOC(=O)NC1(NC(C)C)Oc2ccccc2O1,12.2%
23,O=[N+]([O-])c1ccccc1-c1ccc(/C=N/n2cnnc2)o1,20.4%
